Records with an inconclusive call do not appear. Calls of active or inactive are those of the source. Unless noted, the call rests on the fitted dose curve; in most records, active means well fitted curve in the direction sought with a large enough effect; inconclusive means small, poorly fitted or top-dose-only effect, or another doubt; inactive means no such curve, though single readings can be large; an effect the other way counts as inactive or inconclusive.
Tests used:
[1] = molecular target: Tumor susceptibility gene 101 protein (Homo sapiens) (UniProt Q99816); assay: qHTS Validation Assay for Iinhibitors of HIV-1 Budding by Blocking the Interaction of PTAP/TSG101 (AID 485342; calls by dose curve); settings: TSG101-PTAP binding, fluorescence polarization, 4-point titration; series mostly up to 115 µM
Sequence of Tumor susceptibility gene 101 protein (Homo sapiens) (Q99816 whole entry, looked up, the tested form may be a part): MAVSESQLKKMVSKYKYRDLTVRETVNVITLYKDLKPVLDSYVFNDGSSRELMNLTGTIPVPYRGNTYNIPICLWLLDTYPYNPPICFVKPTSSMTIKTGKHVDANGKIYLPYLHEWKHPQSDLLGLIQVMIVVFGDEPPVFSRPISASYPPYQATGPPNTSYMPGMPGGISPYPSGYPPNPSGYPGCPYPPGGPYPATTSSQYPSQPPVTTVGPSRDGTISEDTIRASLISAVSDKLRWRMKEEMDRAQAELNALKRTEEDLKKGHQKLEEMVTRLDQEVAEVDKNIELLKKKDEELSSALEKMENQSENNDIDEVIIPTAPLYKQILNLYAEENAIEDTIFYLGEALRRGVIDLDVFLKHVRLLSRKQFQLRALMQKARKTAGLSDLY
Procedure, shortened: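 Compound wells held the Tsg101 binding domain (10 uM) and a FITC-conjugated PTAP peptide (50 nM) in buffer at pH 7.5 containing 0.15 M NaCl and 0.01% Tween 20; polarization was recorded after 20 min, r.t.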

[2] = molecular target: Beta-2 adrenergic receptor (Homo sapiens) (UniProt P07550); assay: qHTS validation assay of beta-arrestin-biased ligands of beta2-adrenergic receptor (AID 485366); settings: cell-based beta-arrestin recruitment to ADRB2, qHTS; series mostly up to 46.1 µM
Sequence of Beta-2 adrenergic receptor (Homo sapiens) (P07550 whole entry, looked up): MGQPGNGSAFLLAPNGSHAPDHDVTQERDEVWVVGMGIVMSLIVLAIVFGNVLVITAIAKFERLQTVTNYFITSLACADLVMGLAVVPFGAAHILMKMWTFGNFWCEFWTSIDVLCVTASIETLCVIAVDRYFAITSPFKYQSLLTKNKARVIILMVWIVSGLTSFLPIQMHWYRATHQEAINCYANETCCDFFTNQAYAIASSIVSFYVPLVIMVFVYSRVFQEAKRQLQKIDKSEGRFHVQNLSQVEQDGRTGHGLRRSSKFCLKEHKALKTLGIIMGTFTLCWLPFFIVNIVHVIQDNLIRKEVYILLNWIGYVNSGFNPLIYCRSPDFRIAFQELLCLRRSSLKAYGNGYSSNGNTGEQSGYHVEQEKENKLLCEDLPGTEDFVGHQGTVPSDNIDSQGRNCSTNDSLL
Procedure, shortened: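 Agonism was measured as beta-arrestin recruitment to recombinant beta2-AR, releasing tTA to drive luciferase. Cells were exposed for 18 hr at 37 degrees C to a series up to 46 microM. %Activity from corrected luminescence gave concentration-response curves.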

[3] = molecular target: Thioredoxin reductase 1, cytoplasmic (Rattus norvegicus) (UniProt O89049); assay: qHTS Assay for Substrates of Mammalian Selenoprotein Thioredoxin Reductase 1 (TrxR1) (AID 488772); settings: purified TrxR1, NADPH consumption substrate assay; series mostly up to 57.1 µM;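 further: a drop in NADPH fluorescence below the no-compound background marks a TrxR1 substrate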
Sequence of Thioredoxin reductase 1, cytoplasmic (Rattus norvegicus) (O89049 whole entry, looked up): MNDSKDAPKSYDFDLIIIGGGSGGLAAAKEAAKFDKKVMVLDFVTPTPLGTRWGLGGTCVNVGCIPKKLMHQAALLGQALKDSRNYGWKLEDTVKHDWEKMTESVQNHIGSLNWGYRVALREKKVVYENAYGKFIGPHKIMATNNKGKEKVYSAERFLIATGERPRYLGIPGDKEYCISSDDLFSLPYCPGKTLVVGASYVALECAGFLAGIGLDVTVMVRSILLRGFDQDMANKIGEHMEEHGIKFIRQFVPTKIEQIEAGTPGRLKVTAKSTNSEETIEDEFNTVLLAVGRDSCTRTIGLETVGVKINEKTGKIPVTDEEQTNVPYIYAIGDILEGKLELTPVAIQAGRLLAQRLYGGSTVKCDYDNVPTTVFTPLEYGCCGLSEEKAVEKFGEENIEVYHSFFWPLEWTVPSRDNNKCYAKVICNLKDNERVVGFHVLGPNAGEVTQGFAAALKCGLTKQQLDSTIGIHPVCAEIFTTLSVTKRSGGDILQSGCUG
Procedure, shortened: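 In this dual-purpose format, potential substrates are identified from the first fluorescence read after selenite addition, not from the 8-minute delta. Rat enzyme is preincubated with NADPH and then with compound at ~22 deg C.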

[4] = molecular target: Thioredoxin reductase 1, cytoplasmic (Rattus norvegicus) (UniProt O89049); assay: qHTS Assay for Inhibitors of Mammalian Selenoprotein Thioredoxin Reductase 1 (TrxR1) (AID 488773); settings: purified TrxR1 enzyme activity; series mostly up to 57.1 µM;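 further: drop in NADPH fluorescence over an 8 min run after selenite addition; nearly all actives have a fitted effect of over 40% in size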
Procedure, shortened: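 Inhibition is scored from the loss of NADPH fluorescence between first and last reads of an 8-min kinetic run. Selenite (400 uM) was the substrate, added after 15 min compound preincubation at room temperature.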

[5] = molecular target: Flap endonuclease 1 (Homo sapiens) (UniProt P39748); assay: qHTS Validation Assay for the Inhibitors of Human Flap endonuclease 1 (FEN1) (AID 488816); settings: FEN1 nuclease activity, fluorogenic DNA substrate; series mostly up to 57.1 µM
Sequence of Flap endonuclease 1 (Homo sapiens) (P39748 whole entry, looked up): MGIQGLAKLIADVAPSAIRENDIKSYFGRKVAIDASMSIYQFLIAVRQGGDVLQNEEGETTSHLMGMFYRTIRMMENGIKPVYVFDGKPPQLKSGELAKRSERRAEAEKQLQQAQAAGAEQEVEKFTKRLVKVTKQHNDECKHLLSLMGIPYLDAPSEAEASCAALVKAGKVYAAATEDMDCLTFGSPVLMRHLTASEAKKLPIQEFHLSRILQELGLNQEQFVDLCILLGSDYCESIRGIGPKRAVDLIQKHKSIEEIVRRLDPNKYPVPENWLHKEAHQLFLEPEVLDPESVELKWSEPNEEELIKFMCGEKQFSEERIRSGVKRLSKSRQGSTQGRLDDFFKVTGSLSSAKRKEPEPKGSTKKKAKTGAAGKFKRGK
Procedure, shortened: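 qHTS format: compounds and 10 nM FEN1 incubated 15 min at room temperature before adding 50 nM substrate. Cleavage followed by reads at 0 and 15 min; normalized data fitted to a four-parameter Hill curve.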

[6] = molecular target: M-phase phosphoprotein 8 (Homo sapiens) (UniProt Q99549); assay: qHTS Validation Assay for Inhibitors for MPP8 Chromodomain Interactions with Methylated Histone Tails (AID 488949); settings: AlphaScreen MPP8 binding to H3K9me3 peptide; series mostly up to 57.1 µM;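 further: 50 nM MPP8 with 50 nM peptide preformed then compounds added for 30 min; AlphaScreen signal from MPP8 chromodomain bound to biotinylated H3K9me3 peptide; top concentration of the series differs between compounds; nearly all actives have a fitted effect of over 55% in size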
Procedure, shortened: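 Chemiluminescent proximity assay: histidine-tag capture via nickel acceptor beads, biotin peptide via streptavidin donor beads. Protein and peptide each at 50 nM, pH 7.4, with 30 min incubations at room temperature for complex formation, compound exposure and bead binding.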

[7] = molecular target: Methanococcus maripaludis chaperonin (MmCpn) (UniProt Q6LX38); assay: High-Throughput Screening for Modulators of Cytosolic Chaperonin Activity: MmCpn Primary Screen (AID 488978); settings: Purified MmCpn ATPase activity, ADP HTRF detection, 10 min; series mostly up to 76.9 µM
Sequence of Methanococcus maripaludis chaperonin (MmCpn) (Q6LX38 1-543): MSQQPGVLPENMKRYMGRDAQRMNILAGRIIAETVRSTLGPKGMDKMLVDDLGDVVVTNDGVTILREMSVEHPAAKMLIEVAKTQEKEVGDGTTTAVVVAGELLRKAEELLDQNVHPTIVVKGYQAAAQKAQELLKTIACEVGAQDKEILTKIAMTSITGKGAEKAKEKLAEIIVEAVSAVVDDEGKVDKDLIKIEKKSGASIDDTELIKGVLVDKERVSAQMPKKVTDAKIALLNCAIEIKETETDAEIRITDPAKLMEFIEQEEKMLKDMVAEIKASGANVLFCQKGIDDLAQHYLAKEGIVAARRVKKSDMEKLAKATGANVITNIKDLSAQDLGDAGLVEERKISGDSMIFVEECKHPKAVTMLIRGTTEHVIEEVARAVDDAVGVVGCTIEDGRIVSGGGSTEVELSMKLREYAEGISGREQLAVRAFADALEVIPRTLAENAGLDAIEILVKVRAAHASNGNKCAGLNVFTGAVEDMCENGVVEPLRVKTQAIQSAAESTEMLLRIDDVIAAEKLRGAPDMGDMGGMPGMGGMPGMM
Procedure, shortened: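 HTRF readout (320 nm excitation, 590/665 nm emission) of ADP generated by 50 nM MmCpn hydrolysing 30 uM ATP during 10 min at 37C; compound preincubated 5 min RT.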

[8] = molecular target: D(1A) dopamine receptor (Homo sapiens) (UniProt P21728); assay: HTS Assay for Allosteric Agonists of the Human D1 Dopamine Receptor: Primary Screen for Agonists (AID 488981); settings: Inducible HEK293 T-REx D1 cells, calcium-flux fluorescence, 180 s kinetic; series mostly up to 41.8 µM
Sequence of D(1A) dopamine receptor (Homo sapiens) (P21728 whole entry, looked up): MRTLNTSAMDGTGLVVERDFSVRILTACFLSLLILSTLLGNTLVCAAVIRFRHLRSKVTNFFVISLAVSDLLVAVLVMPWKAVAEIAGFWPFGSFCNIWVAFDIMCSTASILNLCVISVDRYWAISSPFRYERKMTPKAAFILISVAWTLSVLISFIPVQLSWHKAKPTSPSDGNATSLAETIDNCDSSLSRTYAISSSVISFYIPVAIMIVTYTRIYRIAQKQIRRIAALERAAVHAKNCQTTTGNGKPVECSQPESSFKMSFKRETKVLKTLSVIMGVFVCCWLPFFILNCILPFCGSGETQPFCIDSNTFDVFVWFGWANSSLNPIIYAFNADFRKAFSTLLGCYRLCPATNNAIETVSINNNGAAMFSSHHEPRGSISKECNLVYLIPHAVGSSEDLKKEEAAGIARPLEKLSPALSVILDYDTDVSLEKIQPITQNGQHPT
Procedure, shortened: (§1)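 Calcium flux in an inducible, force-coupled HEK293 Trex D1 line (overnight at 30 C): agonist mode is the 180 s kinetic read after compound; potentiator mode is the following 180 s read after dopamine at EC20.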

[9] = molecular target: D(1A) dopamine receptor (Homo sapiens) (UniProt P21728); assay: HTS Assay for Allosteric Agonists of the Human D1 Dopamine Receptor: Primary Screen for Potentiators (AID 488982); settings: HEK293 T-REx D1 inducible cells, calcium flux, kinetic fluorescence; series mostly up to 8.37 µM
Procedure, shortened: as §1

[10] = molecular target: D(1A) dopamine receptor (Homo sapiens) (UniProt P21728); assay: HTS Assay for Allosteric Agonists of the Human D1 Dopamine Receptor: Primary Screen for Antagonists (AID 488983); settings: D1 receptor cell assay, antagonist mode, qHTS titration; series mostly up to 41.8 µM;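 further: calcium flux response to an EC80 dopamine challenge measured with no-wash dye; nearly all actives have a fitted effect of over 65% in size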
Procedure, shortened: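 Kinetic fluorescence at 1 cycle/sec tracked intracellular calcium in force-coupled, tetracycline-inducible HEK293 T-REx D1 cells. Loss of response to an EC80 dopamine dose, given 180 s after compound, marked antagonists.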

[11] = Validation screen for small molecules that induce genotoxicity in human embryonic kidney (HEK293T) cells expressing luciferase-tagged ELG1 (AID 493106); settings: luminescence; series mostly up to 46.1 µM
Procedure, shortened: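 Cells were dispensed at 2,000 per well, then 23 nL compound or DMSO was pinned in. After 16 hr at 37 °C and 5% CO2, ONE-Glo reagent was added. Luciferase activity was measured following 30 min at room temperature.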

[12] = qHTS for Inhibitors of Cell Surface uPA Generation: Validation Assay (AID 493164); settings: mouse cells, plasminogen activation; series mostly up to 38.3 µM;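 further: RAW 264.7 macrophage cells exposed to compound for 18 h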
Procedure, shortened: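 ATP-Lite luminescence read-out: ATP remains high when uPA activity-dependent LF translocation into the cytoplasm is blocked. RAW 264.7 cells, 18 h compound exposure at 37 C; 7-point titration, 2.45 nM to 38.3 uM final.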

[13] = molecular target: Peptidyl-prolyl cis-trans isomerase NIMA-interacting 1 (Homo sapiens) (UniProt Q13526); assay: qHTS Validation Assay to Find Inhibitors of Pin1 (AID 504536; active means well fitted inhibition curve with a large enough effect in the polarisation, with a control signal flat, not every such curve was filed as active; the % refers to the polarisation); settings: Pin1 fluorescence polarization peptide binding assay; series mostly up to 57.5 µM
Sequence of Peptidyl-prolyl cis-trans isomerase NIMA-interacting 1 (Homo sapiens) (Q13526 whole entry, looked up): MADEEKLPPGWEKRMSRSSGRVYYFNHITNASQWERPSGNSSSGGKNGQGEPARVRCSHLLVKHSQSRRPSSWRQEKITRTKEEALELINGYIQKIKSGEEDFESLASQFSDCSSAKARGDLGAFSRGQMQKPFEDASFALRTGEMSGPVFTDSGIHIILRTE
Procedure, shortened: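 Fluorescence polarization competition: compounds (titration) displace HiFluor-488-labeled Pin1-1b peptide from Pin1 (0.3 uM final) in pH 7.5 HEPES buffer with DTT, 10 min at room temperature; %Activity normalized to no-enzyme wells, curves fitted.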

[14] = molecular target: Phosphoglycerate kinase, glycosomal (Trypanosoma brucei brucei) (UniProt P07378); assay: qHTS Validation Assay to Find Inhibitors of Phosphoglycerate Kinase (AID 504547); settings: enzymatic PGK inhibition, coupled luminescence read-out; series mostly up to 57.5 µM
Sequence of Phosphoglycerate kinase, glycosomal (Trypanosoma brucei brucei) (P07378 whole entry, looked up): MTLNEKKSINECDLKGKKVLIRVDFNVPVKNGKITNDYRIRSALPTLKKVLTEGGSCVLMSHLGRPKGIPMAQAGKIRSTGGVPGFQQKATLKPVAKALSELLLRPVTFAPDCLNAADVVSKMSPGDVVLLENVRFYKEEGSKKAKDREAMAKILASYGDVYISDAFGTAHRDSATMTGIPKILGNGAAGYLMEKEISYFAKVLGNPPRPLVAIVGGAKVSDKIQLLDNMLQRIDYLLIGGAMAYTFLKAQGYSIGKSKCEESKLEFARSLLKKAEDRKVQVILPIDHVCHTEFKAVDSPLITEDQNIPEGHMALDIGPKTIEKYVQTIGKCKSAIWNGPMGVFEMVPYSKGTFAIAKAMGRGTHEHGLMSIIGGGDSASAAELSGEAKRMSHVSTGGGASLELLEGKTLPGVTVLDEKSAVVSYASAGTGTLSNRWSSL
Procedure, shortened: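 Luminescence end-point (Kinase-Glo Plus, 10 min) after a 60 min room-temperature coupled reaction. GAPDH at 100nM final supplies 1,3-BPG to PGK. Buffer: 100mM TEA pH 7.6, 5mM MgCl2, 0.01% Tween-20. Wells lacking PGK served as controls.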

[15] = molecular target: phosphoglycerate mutase (Leishmania major) (UniProt Q4Q090); assay: qHTS Validation Assay to Find Inhibitors of Phosphoglycerate Mutase (AID 504548); settings: biochemical enzyme activity; series mostly up to 57.5 µM;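 further: end-point luminescence from Kinase-GloPlus after the PGAM reaction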
Sequence of phosphoglycerate mutase (Leishmania major) (Q4Q090 1-553): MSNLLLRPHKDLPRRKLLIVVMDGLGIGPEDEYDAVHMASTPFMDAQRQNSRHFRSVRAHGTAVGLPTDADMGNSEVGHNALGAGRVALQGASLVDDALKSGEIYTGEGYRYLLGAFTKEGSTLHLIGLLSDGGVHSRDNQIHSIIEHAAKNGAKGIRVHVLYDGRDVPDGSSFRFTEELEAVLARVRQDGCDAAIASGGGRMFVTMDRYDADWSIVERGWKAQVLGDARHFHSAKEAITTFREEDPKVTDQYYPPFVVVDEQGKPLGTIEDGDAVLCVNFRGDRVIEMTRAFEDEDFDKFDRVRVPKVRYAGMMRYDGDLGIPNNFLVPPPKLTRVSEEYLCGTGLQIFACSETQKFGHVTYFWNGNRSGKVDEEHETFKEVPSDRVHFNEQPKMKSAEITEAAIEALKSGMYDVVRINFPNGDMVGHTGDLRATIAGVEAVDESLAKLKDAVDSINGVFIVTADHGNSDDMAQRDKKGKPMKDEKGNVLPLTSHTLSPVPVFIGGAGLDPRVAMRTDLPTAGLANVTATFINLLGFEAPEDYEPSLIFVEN
Procedure, shortened: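 L. major PGAM (1.25nM final) was added to substrate buffer and pinned compound, incubated 45 minutes at room temperature, then Kinase-GloPlus added; luminescence read after 10 minutes. Buffer: 100 mM TEA pH 7.6, 5 mM MgCl2, 0.01% Tween-20.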

[16] = molecular target: Glutaminase kidney isoform, mitochondrial (Homo sapiens) (UniProt O94925); assay: qHTS for Inhibitors of Glutaminase (GLS): LOPAC Validation (AID 624146); settings: glutaminase enzyme activity inhibition; series mostly up to 46.1 µM;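 further: glutamate product detected by oxidase and peroxidase coupled Amplex red fluorescence gain; nearly all actives have a fitted effect of over 60% in size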
Sequence of Glutaminase kidney isoform, mitochondrial (Homo sapiens) (O94925 whole entry, looked up, canonical isoform): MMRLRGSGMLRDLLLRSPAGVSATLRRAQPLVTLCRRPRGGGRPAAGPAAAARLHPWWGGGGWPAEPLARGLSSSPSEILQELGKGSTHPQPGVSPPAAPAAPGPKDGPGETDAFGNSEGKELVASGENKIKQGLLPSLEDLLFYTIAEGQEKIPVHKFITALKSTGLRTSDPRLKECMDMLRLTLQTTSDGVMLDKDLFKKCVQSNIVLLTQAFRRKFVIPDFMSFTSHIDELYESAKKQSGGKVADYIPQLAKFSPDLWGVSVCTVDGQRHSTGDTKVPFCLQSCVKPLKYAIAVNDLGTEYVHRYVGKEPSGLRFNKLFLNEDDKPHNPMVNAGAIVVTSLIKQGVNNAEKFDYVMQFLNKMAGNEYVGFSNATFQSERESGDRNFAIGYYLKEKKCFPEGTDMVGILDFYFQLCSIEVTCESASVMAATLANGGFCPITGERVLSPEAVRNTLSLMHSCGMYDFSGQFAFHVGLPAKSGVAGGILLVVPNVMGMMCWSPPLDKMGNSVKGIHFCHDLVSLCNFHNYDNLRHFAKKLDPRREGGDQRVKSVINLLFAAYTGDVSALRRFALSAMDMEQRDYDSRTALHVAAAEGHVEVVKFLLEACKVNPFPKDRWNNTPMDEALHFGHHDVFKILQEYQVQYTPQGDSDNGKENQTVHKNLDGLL
Procedure, shortened: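 hKGA; 45 mM KH2PO4 pH 8.2 + 0.02% Tween-20; cpd via pin tool; 1 mM Gln soln; GluOx/HRP/Amplex Red; RT 30 min; fluor. t0 & final.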

[17] = qHTS of Trypanosoma Brucei Inhibitors: LOPAC Validation (AID 624147); settings: purified enzyme assay, luminescence, 45 min; series mostly up to 57.5 µM
Procedure, shortened: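 ADP (130 uM final) triggers the TbPYK reaction after compound addition; incubation is 45 min at room temperature. Kinase-Glo Plus is then added and luminescence imaged. Normalized data are fitted to concentration-effect curves.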

[18] = molecular target: Glucagon-like peptide 1 receptor (Homo sapiens) (UniProt P43220); assay: qHTS of GLP-1 Receptor Agonists: LOPAC Validation (AID 624148); settings: GLP-1R agonist cell assay; series mostly up to 46.1 µM;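 further: luminescence from a luciferase reporter switched on by cAMP; higher luminescence signal means agonism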
Sequence of Glucagon-like peptide 1 receptor (Homo sapiens) (P43220 whole entry, looked up): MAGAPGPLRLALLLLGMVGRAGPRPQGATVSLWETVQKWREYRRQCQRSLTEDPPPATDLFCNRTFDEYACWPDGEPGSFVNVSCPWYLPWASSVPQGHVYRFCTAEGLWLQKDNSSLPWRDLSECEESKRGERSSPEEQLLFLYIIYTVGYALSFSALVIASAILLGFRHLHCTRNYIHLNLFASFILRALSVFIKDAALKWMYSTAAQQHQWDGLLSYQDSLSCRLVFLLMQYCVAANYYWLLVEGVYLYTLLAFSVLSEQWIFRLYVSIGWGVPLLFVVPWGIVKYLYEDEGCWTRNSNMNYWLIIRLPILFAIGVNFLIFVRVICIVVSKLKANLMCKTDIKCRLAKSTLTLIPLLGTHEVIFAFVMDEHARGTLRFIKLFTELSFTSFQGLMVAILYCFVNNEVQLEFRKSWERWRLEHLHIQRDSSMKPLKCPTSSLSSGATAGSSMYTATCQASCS
Procedure, shortened: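 Agonism scored as increased luciferase luminescence driven by cAMP in HEK293 clones carrying GLP-1R. Cells settled 12 hours, received compound for 4-6 hr at 37 deg C, 5% CO2, and were read after 12 min detection reagent at RT.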

[19] = qHTS of Nrf2 Activators: LOPAC Validation (AID 624149); settings: Nrf2/ARE reporter cell assay; series mostly up to 46.1 µM
Procedure, shortened: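 Cells (AREc32_Fluc) are plated at 1000 per well in OPTI-MEM containing 5% FBS and left overnight. Compounds are pinned in and incubated 24 hr at 37 deg C, and firefly luciferase is detected with Steady-Glo.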

[20] = HTS Assay for Allosteric Antagonists of the Human D2 Dopamine Receptor: Hit Validation in HTRF (AID 624455); settings: Cells stably expressing D1 dopamine receptor, inhibition mode; series mostly up to 46.1 µM;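 further: stable D1 dopamine receptor cell line scored for blocking the D1 response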
Procedure, shortened: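 Inhibition of the D1-mediated response is measured by HTRF in cells that stably express the D1 dopamine receptor. Compounds reaching this step are hits from calcium-flux antagonism testing at EC80 dopamine in inducible Hek293 Trex D2 cells.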

Measured: outcome

CC[C@@H](CO)Nc1nc(NCc2ccccc2)c2ncn(C(C)C)c2n1
inactive: all assays above

Source: PubChem BioAssay (NCATS)
